{
  "source": "the supplement of paper PMC5940239",
  "key": {"[1]": {"test_system": "Madurella mycetomatis MM55", "settings": "7 days"}, "[2]": {"test_system": "Madurella mycetomatis MM55", "test": "IC90; higher = less potent", "settings": "7 days"}, "[3]": {"test_system": "Madurella mycetomatis MM55", "test": "percent growth relative to solvent control; higher = less inhibition, active = 20 or less", "settings": "100 µM; 7 days"}},
  "data": [
    {"smiles": "COc1ccccc1CNC(=O)c1cc(C2CC2)nc2c1cnn2C(C)C", "values": [
      {"measurement": "IC50", "setting": "[1]", "value": 51.9, "unit": "µM"},
      {"measurement": "IC90", "setting": "[2]", "value": 88.8, "unit": "µM"},
      {"measurement": "percent growth", "setting": "[3]", "value": "-2.92% (active)"}
    ]},
    {"smiles": "O=C(Nc1nnc(-c2ccc(Cl)s2)o1)c1ccc(Cl)s1", "values": [
      {"measurement": "IC50", "setting": "[1]", "value": 54.3, "unit": "µM"},
      {"measurement": "IC90", "setting": "[2]", "value": 93.7, "unit": "µM"},
      {"measurement": "percent growth", "setting": "[3]", "value": "3.26% (active)"}
    ]},
    {"smiles": "Cc1nc(-c2ccccn2)nc(N2CCC(Cc3ccccc3)C2)c1Cl", "note": "(stereo unspecified)", "values": [
      {"measurement": "IC50", "setting": "[1]", "value": 5.1, "unit": "µM"},
      {"measurement": "IC90", "setting": "[2]", "value": 13.7, "unit": "µM"},
      {"measurement": "percent growth", "setting": "[3]", "value": "6.94% (active)"}
    ]},
    {"smiles": "c1ccc(Oc2ccc(-c3cncc(-c4ccc5[nH]ccc5c4)n3)cc2)cc1", "values": [
      {"measurement": "percent growth", "setting": "[3]", "value": "92.6% (inactive)"}
    ]},
    {"smiles": "CN(C(=O)c1cc2c(-c3cncnc3)cccc2[nH]1)c1ccccc1", "values": [
      {"measurement": "percent growth", "setting": "[3]", "value": "51.3% (inactive)"}
    ]},
    {"smiles": "Cc1ccc(S(=O)(=O)Nc2ccc(CN3CCN(C(=O)c4cccc(C#N)c4)CC3)cc2)cc1", "values": [
      {"measurement": "percent growth", "setting": "[3]", "value": "90.9% (inactive)"}
    ]},
    {"smiles": "COC(=O)C1=C(C)NC(C)=C(C(=O)OC(C)C)C1c1cccc2nonc12", "note": "(stereo unspecified)", "values": [
      {"measurement": "IC50", "setting": "[1]", "value": 45.1, "unit": "µM"},
      {"measurement": "IC90", "setting": "[2]", "value": 87.6, "unit": "µM"},
      {"measurement": "percent growth", "setting": "[3]", "value": "-1.92% (active)"}
    ]},
    {"smiles": "CCCCOC(=O)Nc1cc2nc(C3CCCCC3)[nH]c2cc1N1CCCC1", "values": [
      {"measurement": "IC50", "setting": "[1]", "value": 11.6, "unit": "µM"},
      {"measurement": "IC90", "setting": "[2]", "value": 18.4, "unit": "µM"},
      {"measurement": "percent growth", "setting": "[3]", "value": "7.67% (active)"}
    ]},
    {"smiles": "CCCn1nnc(NC(=O)COc2ccc(C3CCCCC3)cc2)n1", "values": [
      {"measurement": "IC50", "setting": "[1]", "value": 65.8, "unit": "µM"},
      {"measurement": "IC90", "setting": "[2]", "value": 94.3, "unit": "µM"},
      {"measurement": "percent growth", "setting": "[3]", "value": "2.18% (active)"}
    ]},
    {"smiles": "COc1cc(C(F)(F)F)nc2ccc(C)c(N)c12", "values": [
      {"measurement": "percent growth", "setting": "[3]", "value": "77.1% (inactive)"}
    ]},
    {"smiles": "C[C@H](C(N)=O)N1CCCC[C@H]1c1ccc(OCc2cccc(F)c2)cc1", "values": [
      {"measurement": "IC50", "setting": "[1]", "value": 64.2, "unit": "µM"},
      {"measurement": "IC90", "setting": "[2]", "value": 94.4, "unit": "µM"},
      {"measurement": "percent growth", "setting": "[3]", "value": "2.85% (active)"}
    ]},
    {"smiles": "NC(CC(=O)c1ccc(Cl)cc1Cl)C(Cl)(Cl)Cl", "note": "(stereo unspecified)", "values": [
      {"measurement": "IC50", "setting": "[1]", "value": 58.1, "unit": "µM"},
      {"measurement": "IC90", "setting": "[2]", "value": 95, "unit": "µM"},
      {"measurement": "percent growth", "setting": "[3]", "value": "5.11% (active)"}
    ]},
    {"smiles": "COc1ccc(-c2cnc3cnc(-c4cccc(OC(C)C)c4)cn23)cc1", "values": [
      {"measurement": "IC50", "setting": "[1]", "value": 43.6, "unit": "µM"},
      {"measurement": "IC90", "setting": "[2]", "value": 95, "unit": "µM"},
      {"measurement": "percent growth", "setting": "[3]", "value": "6.18% (active)"}
    ]}
  ]
}
